Measurements: PubChem BioAssay
Unmarked numbers belong to inactive results. For some assays here: Results with a measured potency or affinity are listed apart. Calls of active or inactive are those of the source. Unless noted, the rule behind the calls is not given here.

How the values were obtained:
[1] = antimalarial activity against Dd2 strain (AID 2302;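 active = growth inhibition above 50% at the single 2 µM test dose, taken to imply half-maximal potency below 2 µM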;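 note: 0% = DMSO untreated growth and 100% = chloroquine plus artemisinin killed control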); conditions: P. falciparum Dd2 in RBCs, LDH growth readout, 72 h; at 2 µM; stronger effect = higher value
[2] = human hepatoma cell viability loss – ATP luminescence, cytotoxicity control for P. falciparum antimalarial project, primary screen (AID 2303;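 active = inhibition above 50%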;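 note: 0% = DMSO wells and 100% = digitonin-killed cells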); conditions: HepG2 viability, 24-48 h, at 10 µM, stronger effect = higher value
[3] = target: L-lactate dehydrogenase (Plasmodium falciparum (isolate CDC / Honduras)) (UniProt Q27743); test: PfLDH activity inhibition – cell lysate, 3D7 strain, counter-screen for P. falciparum growth inhibition project (AID 2304);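 note: 0% = vehicle and 100% = reference inhibitor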; conditions: P. falciparum 3D7 crude extract, LDH APAD/NBT absorbance; at 2 µM; stronger effect = higher value
Chain of L-lactate dehydrogenase (Plasmodium falciparum (isolate CDC / Honduras)) (Q27743 whole entry, looked up): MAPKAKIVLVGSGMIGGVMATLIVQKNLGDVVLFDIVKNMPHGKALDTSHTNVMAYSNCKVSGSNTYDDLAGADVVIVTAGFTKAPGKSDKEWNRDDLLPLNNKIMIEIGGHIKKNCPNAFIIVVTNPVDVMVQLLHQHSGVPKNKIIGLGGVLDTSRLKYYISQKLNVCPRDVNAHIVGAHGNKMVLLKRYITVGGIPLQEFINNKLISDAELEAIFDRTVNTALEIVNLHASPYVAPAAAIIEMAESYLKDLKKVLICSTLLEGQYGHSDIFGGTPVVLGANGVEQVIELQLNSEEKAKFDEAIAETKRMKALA

[4] = inhibition of 3D7 malaria parasite growth – strain 3D7 (AID 2306);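 note: 0% = DMSO wells and 100% = chloroquine plus artemisinin control wells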; conditions: P. falciparum 3D7 erythrocytic growth, LDH absorbance, 72 h; at 2 µM; stronger effect = higher value
[5] = target: Calcium-dependent protein kinase 1 (Plasmodium falciparum (isolate 3D7)) (UniProt P62344); test: PfCDPK1 kinase inhibitors, biochemical, TCAMS library (AID 1159585; cut-off not given, nearly all actives have IC50 up to about 0.98 µM;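 note: inhibitors leave more ATP so luminescence rises with inhibition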); conditions: recombinant PfCDPK1, Kinase-Glo ATP depletion luminescence
Chain of Calcium-dependent protein kinase 1 (Plasmodium falciparum (isolate 3D7)) (P62344 whole entry, looked up): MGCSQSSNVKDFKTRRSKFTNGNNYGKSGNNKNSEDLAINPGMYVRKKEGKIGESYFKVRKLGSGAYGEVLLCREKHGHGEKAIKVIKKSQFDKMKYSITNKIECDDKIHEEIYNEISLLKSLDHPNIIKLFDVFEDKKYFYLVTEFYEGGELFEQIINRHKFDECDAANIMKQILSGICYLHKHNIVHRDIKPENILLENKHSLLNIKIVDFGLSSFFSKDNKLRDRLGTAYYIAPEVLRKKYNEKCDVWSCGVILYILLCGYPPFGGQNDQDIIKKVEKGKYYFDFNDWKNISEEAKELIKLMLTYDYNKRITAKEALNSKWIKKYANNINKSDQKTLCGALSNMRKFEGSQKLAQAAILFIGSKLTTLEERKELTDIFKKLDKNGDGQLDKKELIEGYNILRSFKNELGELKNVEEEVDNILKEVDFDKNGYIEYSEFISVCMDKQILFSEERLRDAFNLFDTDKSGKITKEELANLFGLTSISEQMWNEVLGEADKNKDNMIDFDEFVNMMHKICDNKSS

[6] = target: Plasmodium falciparum protein kinase 6 (PK6, PF3D7_1337100) (UniProt Q8IDW1); test: PfPK6 kinase inhibitors, biochemical, TCAMS library (AID 1159586); conditions: recombinant PfPK6, Kinase-Glo ATP depletion luminescence
Chain of Plasmodium falciparum protein kinase 6 (PK6, PF3D7_1337100) (Q8IDW1 1-305): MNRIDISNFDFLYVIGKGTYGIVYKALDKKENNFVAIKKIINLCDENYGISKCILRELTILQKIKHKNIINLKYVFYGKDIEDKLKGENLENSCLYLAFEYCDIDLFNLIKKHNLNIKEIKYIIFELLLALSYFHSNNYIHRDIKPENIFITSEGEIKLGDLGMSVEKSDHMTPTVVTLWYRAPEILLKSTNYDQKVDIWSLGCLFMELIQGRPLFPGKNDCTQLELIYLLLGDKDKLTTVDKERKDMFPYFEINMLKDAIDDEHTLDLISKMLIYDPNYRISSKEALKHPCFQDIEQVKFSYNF

[7] = target: Protein kinase 7 (PK7), Plasmodium falciparum 3D7 (PF3D7_0213400) (UniProt Q7YTF7); test: inhibition of Plasmodium PK7 catalytic activity – biochemical, TCAMS antimalarial set, Kinase-Glo luminescence (AID 1159587); conditions: recombinant PfPK7, Kinase-Glo ATP depletion luminescence
Chain of Protein kinase 7 (PK7), Plasmodium falciparum 3D7 (PF3D7_0213400) (Q7YTF7 1-343): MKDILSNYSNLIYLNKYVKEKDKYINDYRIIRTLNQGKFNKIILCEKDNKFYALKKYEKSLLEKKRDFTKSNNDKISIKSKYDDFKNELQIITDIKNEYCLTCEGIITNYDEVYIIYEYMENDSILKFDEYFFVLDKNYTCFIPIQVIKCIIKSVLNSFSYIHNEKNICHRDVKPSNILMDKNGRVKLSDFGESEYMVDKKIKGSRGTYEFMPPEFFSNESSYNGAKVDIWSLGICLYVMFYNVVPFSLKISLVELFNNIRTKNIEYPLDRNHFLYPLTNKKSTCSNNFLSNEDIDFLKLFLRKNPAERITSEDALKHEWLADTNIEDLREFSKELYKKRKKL

[8] = target: Calcium-dependent protein kinase 4 (Plasmodium falciparum (isolate 3D7)) (UniProt Q8IBS5); test: PfCDPK4 kinase inhibitors, biochemical, TCAMS library (AID 1159588; cut-off not given, nearly all actives have IC50 up to about 0.91 µM); conditions: recombinant PfCDPK4, Kinase-Glo ATP depletion luminescence
Chain of Calcium-dependent protein kinase 4 (Plasmodium falciparum (isolate 3D7)) (Q8IBS5 whole entry, looked up): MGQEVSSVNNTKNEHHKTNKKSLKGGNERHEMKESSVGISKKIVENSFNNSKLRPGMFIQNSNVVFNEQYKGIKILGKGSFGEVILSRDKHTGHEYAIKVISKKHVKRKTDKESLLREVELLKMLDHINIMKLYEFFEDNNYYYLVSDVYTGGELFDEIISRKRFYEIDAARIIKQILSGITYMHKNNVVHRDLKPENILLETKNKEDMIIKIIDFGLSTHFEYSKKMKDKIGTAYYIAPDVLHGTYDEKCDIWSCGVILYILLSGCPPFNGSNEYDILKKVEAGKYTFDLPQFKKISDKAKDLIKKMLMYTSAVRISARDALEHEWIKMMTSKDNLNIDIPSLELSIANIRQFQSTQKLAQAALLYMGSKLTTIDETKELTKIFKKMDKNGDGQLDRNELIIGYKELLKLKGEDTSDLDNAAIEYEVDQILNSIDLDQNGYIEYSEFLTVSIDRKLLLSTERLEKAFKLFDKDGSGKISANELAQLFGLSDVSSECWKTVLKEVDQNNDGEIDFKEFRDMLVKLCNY

SMILES	growth inhibition [1]	inhibition [2]	inhibition [3] [%]	growth inhibition [4]	outcome [5]	outcome [6]	outcome [7]	outcome [8]
COCCN(CCOC)c1ncc(-c2ccsc2)c(-c2nc(C)c(C)s2)n1	63% (active)	1%	5	96% (active)	inactive	inactive	inactive	inactive
Cc1cc(C(=O)N(Cc2ccc(-c3ccc(CNCCc4ccc(S(C)(=O)=O)cc4)cn3)cc2)C(C)CN(C)C)ccc1[N+](=O)[O-] (stereo not given)	46%	17%	-1	99% (active)	inactive	inactive	inactive	inactive
COC(=O)Nc1ccc(-c2ccc(C(=O)NC3CCN(C[C@H](O)c4ccnc5ccc(OC)cc45)CC3)cc2)c(C)c1	97% (active)	32%	-2	100% (active)	inactive	inactive	inactive	inactive
Oc1ccc(CCNc2nc(NCc3ccccc3-c3ccc(C(F)(F)F)cc3)nc(N3CCNCC3)n2)cc1	53% (active)	17%	8	97% (active)	inactive	inactive	inactive	inactive
CC(C)N1CCC(N(Cc2ccc(-c3ccc(C(F)(F)F)cc3)cc2)C(=O)Cn2c(CCc3cccc(F)c3F)nc(=O)c3cccnc32)CC1	80% (active)	100% (active)	6	100% (active)	inactive	inactive	inactive	inactive
Cc1cnc(NCCc2ccc(F)cc2)nc1N[C@@H](CC(C)C)C(=O)Nc1ccccc1	29%	19%	-1	87% (active)	inactive	inactive	inactive	inactive
Cc1cc(=O)[nH]c(-n2nc(C)cc2NC(=O)CC(c2ccccc2)c2ccccc2)n1	62% (active)	42%	2	90% (active)	inactive	inactive	inactive	inactive
CC(C)CCNC(=O)C1Cc2c([nH]c3cc(Cl)ccc23)C2(CCN(CCc3ccccc3)CC2)N1 (stereo not given)	55% (active)	17%	5	103% (active)	inactive	inactive	inactive	inactive
CC(=O)OCCN1C(=O)c2ccc3c4c(ccc(c24)C1=O)C(=O)N(CCOC(C)=O)C3=O	1%	2%	3	94% (active)	inactive	inactive	inactive	inactive
CCCCNC(=O)[C@H](Cc1ccccc1)NC(=O)c1ccc(O)c(-c2ccc(Cl)c(Cl)c2)c1	97% (active)	-8%	3	98% (active)	inactive	inactive	inactive	inactive
CCCCCCCCc1c(C)[nH]c(C)c(Cl)c1=O	95% (active)	-4%	-3	96% (active)	inactive	inactive	inactive	inactive
CC(C)(C)c1ccc(OCC(=O)NC2CCN(c3ccnc4cc(Cl)ccc34)C2)cc1 (stereo not given)	100% (active)	17%	-2	98% (active)	inactive	inactive	inactive	inactive
COc1ccc(-c2nc(-c3ccc([N+](=O)[O-])cc3)no2)cc1OC	-5%	14%	-1	96% (active)	inactive	inactive	inactive	inactive
CC(=O)Nc1ccc(Nc2cc(C)nc(Nc3ccc(NC(C)=O)cc3)n2)cc1	65% (active)	4%	-2	99% (active)	inactive	inactive	inactive	inactive
Cn1nc(-c2ccc(NC(=O)Nc3cc(C(F)(F)F)ccc3F)c(F)c2)c2cnc(NCCCN3CCOCC3)nc21	62% (active)	31%	3	100% (active)	inactive	inactive	inactive	inactive
CC(=O)NC(c1cccs1)c1cc(Cl)c2cccnc2c1O (stereo not given)	93% (active)	65% (active)	-2	94% (active)	inactive	inactive	inactive	inactive
COc1ccccc1-n1c(SCC(=O)c2ccc3c(c2)CC(=O)N3C)nnc1-c1cccs1	55% (active)	7%	-3	95% (active)	inactive	inactive	inactive	inactive
CCC(C)NS(=O)(=O)c1ccc2nc(Nc3ccc(C)c(Cl)c3)n(C(C)C(C)C)c2c1 (stereo not given)	98% (active)	22%	1	98% (active)	inactive	inactive	inactive	inactive
Cc1cc(C2CCN(CCCCNC(=O)c3ccc(-c4ccc(C(F)(F)F)cc4)cc3)CC2)c(C)cc1OCC#N	58% (active)	40%	3	100% (active)	inactive	inactive	inactive	inactive
O=C(/C=C/c1ccc(C(F)(F)F)cc1)NCCCCCN1CCCN(C(=O)Nc2ccc(F)c(Cl)c2)CC1	33%	33%	0	101% (active)	inactive	inactive	inactive	inactive

SMILES	growth inhibition [1]	inhibition [2]	inhibition [3] [%]	growth inhibition [4]	outcome [5]	outcome [6]	outcome [7]	outcome [8]
CCn1c(C(C)C)cc2c3c(N)nc(N)nc3ccc21	-2%	67% (active)	2	92% (active)	inactive	inactive	inactive	inactive
OC(CNC1CCCCC1)Cn1c2ccc(Br)cc2c2cc(Br)ccc21 (stereo not given)	100% (active)	10%	3	98% (active)	inactive	inactive	inactive	inactive
COc1ccc(CNCc2cccc(-c3ccc(-c4nc5c(C)cccc5[nH]4)cc3)c2)cc1	70% (active)	23%	7	101% (active)	inactive	inactive	inactive	inactive
CC(C)(C)C1CCC(C(=O)c2ccc3ccccc3c2O)CC1 (stereo not given)	63% (active)	-4%	-1	83% (active)	inactive	inactive	inactive	inactive
CC(=O)Oc1c(C2CCN(CCCCNC(=O)c3ccc(NC(=O)c4ccc(Cl)cc4)cc3)CC2)ccc2ccccc12	92% (active)	24%	-6	101% (active)	inactive	inactive	inactive	inactive
Cc1ccc(Nc2nccc(Nc3ccc4c(C)[nH]nc4c3)n2)cc1F	1%	6%	4	95% (active)	inactive	inactive	inactive	inactive
COc1cc2ncnc(Nc3ccc(OCc4ccccc4)c(I)c3)c2cc1OC	62% (active)	11%	5	98% (active)	inactive	inactive	inactive	inactive
COc1cc(Nc2nccc(N3CCC(NC(=O)c4cc5ccccc5s4)C3)n2)cc(OC)c1OC (stereo not given)	50% (active)	2%	2	96% (active)	inactive	inactive	inactive	inactive
COc1ccc(C2C(C(=O)Nc3cc(C)ccc3OC)c3ccccc3C(=O)N2C)cc1 (stereo not given)	3%	3%	1	86% (active)	inactive	inactive	inactive	inactive
Cc1cc2nc(-c3cc(-c4cccc(NS(C)(=O)=O)c4)cnc3N)[nH]c2cc1C	32%	43%	-2	102% (active)	inactive	inactive	inactive	inactive
COc1ccc(C(=C(C)CC(C)C(=O)O)c2ccccc2)cc1 (stereo not given)	-2%	6%	-8	95% (active)	inactive	inactive	inactive	inactive
CCOc1cc(C(=O)NC2CC(C)(C)N(C)C(C)(C)C2)ccc1-c1nc2cc(Cl)c(Cl)cc2[nH]1	49%	64% (active)	4	101% (active)	inactive	inactive	inactive	inactive
Cc1cc(=O)c(-c2ccc(Sc3ccc(Cl)cc3)cc2)c(C)[nH]1	84% (active)	-3%	-7	92% (active)	inactive	inactive	inactive	inactive
COc1c(C2CCN(CCN3CCC(CNC(=O)c4ccc(-c5ccc(C#N)cc5)cc4)CC3)CC2)ccc2c1CCCC2	100% (active)	96% (active)	0	100% (active)	inactive	inactive	inactive	inactive
COc1cccc(CNC[C@@H](O)[C@H](Cc2ccccc2)NC(=O)c2cc(OC(C)C)cc(N3CCCCS3(=O)=O)c2)c1	49%	8%	5	95% (active)	inactive	inactive	inactive	inactive
O=C(NCC1CCN(Cc2ccc3c(c2)OCCO3)C1)c1cc(-c2ccccc2F)cs1 (stereo not given)	-1%	18%	4	95% (active)	inactive	inactive	inactive	inactive
O[C@H](c1cc(C(F)(F)F)nc2c(C(F)(F)F)cccc12)[C@@H]1CCCCN1	99% (active)	29%	7	99% (active)	inactive	inactive	inactive	inactive
Oc1c(CN2CCCC(C(F)(F)F)C2)cc(Cl)c2ccccc12 (stereo not given)	53% (active)	23%	4	94% (active)	inactive	inactive	inactive	inactive
COc1ccc(S(=O)(=O)Nc2cc(C)cc(Br)c2OC)cc1N1CCN(C(=O)C(Cl)(Cl)Cl)CC1	66% (active)	9%	0	91% (active)	inactive	inactive	inactive	inactive
O=C(Nc1cccc(Cl)c1Cl)NC1CCN(Cc2cccc(O)c2)CC1	1%	1%	-1	98% (active)	inactive	inactive	inactive	inactive
